Source: ChEMBL document CHEMBL1961873, “Compounds: GSK PKIS; Assays: Nanosyn kinase panel” (2012)

Experiments:
[1] = biological target: Mitogen-activated protein kinase 3 (Homo sapiens) (UniProt P27361); conditions: at 1 µM;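 further: values are mean percent inhibition of MAPK3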
[2] = biological target: SRSF protein kinase 3 (Homo sapiens) (UniProt Q9UPE1); conditions: at 0.1 µM
[3] = biological target: SRSF protein kinase 3 (Homo sapiens) (UniProt Q9UPE1); conditions: at 1 µM
[4] = biological target: Mitogen-activated protein kinase 14 (Homo sapiens) (UniProt Q16539); conditions: at 0.1 µM
Mitogen-activated protein kinase 14 (Homo sapiens), sequence (Q16539 whole entry): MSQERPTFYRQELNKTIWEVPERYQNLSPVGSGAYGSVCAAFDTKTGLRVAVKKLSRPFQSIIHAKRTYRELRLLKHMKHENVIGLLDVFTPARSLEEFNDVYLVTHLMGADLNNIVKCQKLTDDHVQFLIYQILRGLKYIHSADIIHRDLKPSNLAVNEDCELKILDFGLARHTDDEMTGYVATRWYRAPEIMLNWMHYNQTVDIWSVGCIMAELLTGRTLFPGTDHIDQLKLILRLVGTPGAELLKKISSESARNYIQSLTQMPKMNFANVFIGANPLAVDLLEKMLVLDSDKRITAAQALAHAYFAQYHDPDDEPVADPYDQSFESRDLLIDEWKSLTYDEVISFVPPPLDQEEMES

[5] = biological target: Mitogen-activated protein kinase 14 (Homo sapiens) (UniProt Q16539); conditions: at 1 µM
[6] = biological target: Mitogen-activated protein kinase 11 (Homo sapiens) (UniProt Q15759); conditions: at 0.1 µM
Mitogen-activated protein kinase 11 (Homo sapiens), sequence (Q15759 whole entry): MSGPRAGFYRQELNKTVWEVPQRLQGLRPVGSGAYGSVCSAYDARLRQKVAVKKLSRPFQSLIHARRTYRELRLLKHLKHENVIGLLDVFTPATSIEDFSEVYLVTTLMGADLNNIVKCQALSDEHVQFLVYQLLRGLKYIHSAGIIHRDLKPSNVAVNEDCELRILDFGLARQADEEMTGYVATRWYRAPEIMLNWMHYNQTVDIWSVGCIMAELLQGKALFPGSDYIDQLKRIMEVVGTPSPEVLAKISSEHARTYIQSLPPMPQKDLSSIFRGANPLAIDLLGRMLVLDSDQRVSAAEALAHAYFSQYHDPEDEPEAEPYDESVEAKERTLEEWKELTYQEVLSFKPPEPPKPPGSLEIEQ

[7] = biological target: Mitogen-activated protein kinase 11 (Homo sapiens) (UniProt Q15759); conditions: at 1 µM
[8] = biological target: T1, Mitogen-activated protein kinase 13 (Homo sapiens) (UniProt O15264); conditions: at 0.1 µM
T1 sequence (whole entry): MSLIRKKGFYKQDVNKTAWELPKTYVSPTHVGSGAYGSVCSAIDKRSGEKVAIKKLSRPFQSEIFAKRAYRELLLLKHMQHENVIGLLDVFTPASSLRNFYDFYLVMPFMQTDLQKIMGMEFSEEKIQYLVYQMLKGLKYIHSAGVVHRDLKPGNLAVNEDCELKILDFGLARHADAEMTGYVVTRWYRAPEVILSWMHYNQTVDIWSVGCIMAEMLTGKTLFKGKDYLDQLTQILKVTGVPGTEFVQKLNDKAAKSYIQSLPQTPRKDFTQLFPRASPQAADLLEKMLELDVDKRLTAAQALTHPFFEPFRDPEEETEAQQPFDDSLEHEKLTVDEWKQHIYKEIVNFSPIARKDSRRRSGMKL

[9] = biological target: T1, Mitogen-activated protein kinase 13 (Homo sapiens); conditions: at 1 µM
[10] = biological target: T2, Mitogen-activated protein kinase 12 (Homo sapiens) (UniProt P53778); conditions: at 0.1 µM
T2 sequence (whole entry): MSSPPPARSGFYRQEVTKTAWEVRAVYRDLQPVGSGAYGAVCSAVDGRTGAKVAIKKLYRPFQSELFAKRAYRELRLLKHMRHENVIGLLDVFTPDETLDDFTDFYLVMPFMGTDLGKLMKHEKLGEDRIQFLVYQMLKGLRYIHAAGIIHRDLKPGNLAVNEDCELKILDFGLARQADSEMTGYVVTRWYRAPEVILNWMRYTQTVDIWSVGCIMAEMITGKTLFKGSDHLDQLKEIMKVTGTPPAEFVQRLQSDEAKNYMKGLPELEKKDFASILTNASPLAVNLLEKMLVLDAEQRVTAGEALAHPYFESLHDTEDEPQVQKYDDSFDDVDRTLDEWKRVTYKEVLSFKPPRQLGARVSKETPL

[11] = biological target: T2, Mitogen-activated protein kinase 12 (Homo sapiens); conditions: at 1 µM
[12] = biological target: SRSF protein kinase 1 (Homo sapiens) (UniProt Q96SB4); conditions: at 0.1 µM
SRSF protein kinase 1 (Homo sapiens), sequence (Q96SB4 whole entry, canonical isoform): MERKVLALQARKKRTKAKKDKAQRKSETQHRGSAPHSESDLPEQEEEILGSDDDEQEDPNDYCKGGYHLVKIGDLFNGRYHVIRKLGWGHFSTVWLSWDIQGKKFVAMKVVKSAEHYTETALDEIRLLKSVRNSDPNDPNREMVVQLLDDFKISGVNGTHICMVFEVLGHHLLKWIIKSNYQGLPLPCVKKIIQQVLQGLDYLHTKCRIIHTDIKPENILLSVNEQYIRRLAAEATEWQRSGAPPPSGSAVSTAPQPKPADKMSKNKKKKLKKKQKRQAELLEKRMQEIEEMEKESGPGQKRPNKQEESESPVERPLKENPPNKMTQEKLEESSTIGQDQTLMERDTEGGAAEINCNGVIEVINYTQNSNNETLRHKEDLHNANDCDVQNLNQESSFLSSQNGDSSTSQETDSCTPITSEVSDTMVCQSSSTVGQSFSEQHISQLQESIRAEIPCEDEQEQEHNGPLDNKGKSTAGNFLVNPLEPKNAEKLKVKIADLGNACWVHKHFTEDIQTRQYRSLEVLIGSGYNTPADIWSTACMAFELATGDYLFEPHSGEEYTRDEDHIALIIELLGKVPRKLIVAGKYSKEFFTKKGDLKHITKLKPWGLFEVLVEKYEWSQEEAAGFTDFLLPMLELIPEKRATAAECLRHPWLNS

[13] = biological target: SRSF protein kinase 1 (Homo sapiens) (UniProt Q96SB4); conditions: at 1 µM
[14] = biological target: Phosphatidylinositol 4,5-bisphosphate 3-kinase catalytic subunit alpha isoform (Homo sapiens) (UniProt P42336); conditions: at 0.1 µM
Phosphatidylinositol 4,5-bisphosphate 3-kinase catalytic subunit alpha isoform (Homo sapiens), sequence (P42336 whole entry, canonical isoform): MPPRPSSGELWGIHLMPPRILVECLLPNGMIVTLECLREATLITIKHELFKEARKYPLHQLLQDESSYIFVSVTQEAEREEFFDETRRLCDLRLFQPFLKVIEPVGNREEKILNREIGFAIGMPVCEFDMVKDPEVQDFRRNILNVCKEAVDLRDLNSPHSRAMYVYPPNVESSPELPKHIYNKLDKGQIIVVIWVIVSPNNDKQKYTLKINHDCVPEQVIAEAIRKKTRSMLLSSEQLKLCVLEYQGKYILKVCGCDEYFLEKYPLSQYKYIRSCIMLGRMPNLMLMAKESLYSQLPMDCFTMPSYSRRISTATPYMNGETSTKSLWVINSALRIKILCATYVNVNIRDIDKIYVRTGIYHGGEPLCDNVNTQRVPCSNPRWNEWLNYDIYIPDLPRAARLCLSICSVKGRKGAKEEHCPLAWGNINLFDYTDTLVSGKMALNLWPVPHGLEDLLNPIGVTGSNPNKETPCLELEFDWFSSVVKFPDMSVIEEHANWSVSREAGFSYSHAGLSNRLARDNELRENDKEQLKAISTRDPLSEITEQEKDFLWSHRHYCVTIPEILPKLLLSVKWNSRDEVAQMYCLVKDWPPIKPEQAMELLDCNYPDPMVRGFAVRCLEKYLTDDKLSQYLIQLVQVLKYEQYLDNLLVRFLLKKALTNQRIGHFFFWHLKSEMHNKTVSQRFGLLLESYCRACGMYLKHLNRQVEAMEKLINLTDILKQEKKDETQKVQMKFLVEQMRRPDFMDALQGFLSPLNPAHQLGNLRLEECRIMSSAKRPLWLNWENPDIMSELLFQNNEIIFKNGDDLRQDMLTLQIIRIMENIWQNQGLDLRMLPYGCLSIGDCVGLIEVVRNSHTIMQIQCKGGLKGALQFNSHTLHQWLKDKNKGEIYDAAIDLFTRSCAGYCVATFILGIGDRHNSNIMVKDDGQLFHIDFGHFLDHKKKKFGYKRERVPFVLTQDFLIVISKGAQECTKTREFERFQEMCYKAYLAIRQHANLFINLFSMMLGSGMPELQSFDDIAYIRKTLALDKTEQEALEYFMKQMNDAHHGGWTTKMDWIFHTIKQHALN

[15] = biological target: Phosphatidylinositol 4,5-bisphosphate 3-kinase catalytic subunit alpha isoform (Homo sapiens) (UniProt P42336); conditions: at 1 µM
[16] = biological target: T3, Phosphatidylinositol 4,5-bisphosphate 3-kinase catalytic subunit delta isoform (Homo sapiens) (UniProt O00329); conditions: at 0.1 µM
T3 sequence (whole entry): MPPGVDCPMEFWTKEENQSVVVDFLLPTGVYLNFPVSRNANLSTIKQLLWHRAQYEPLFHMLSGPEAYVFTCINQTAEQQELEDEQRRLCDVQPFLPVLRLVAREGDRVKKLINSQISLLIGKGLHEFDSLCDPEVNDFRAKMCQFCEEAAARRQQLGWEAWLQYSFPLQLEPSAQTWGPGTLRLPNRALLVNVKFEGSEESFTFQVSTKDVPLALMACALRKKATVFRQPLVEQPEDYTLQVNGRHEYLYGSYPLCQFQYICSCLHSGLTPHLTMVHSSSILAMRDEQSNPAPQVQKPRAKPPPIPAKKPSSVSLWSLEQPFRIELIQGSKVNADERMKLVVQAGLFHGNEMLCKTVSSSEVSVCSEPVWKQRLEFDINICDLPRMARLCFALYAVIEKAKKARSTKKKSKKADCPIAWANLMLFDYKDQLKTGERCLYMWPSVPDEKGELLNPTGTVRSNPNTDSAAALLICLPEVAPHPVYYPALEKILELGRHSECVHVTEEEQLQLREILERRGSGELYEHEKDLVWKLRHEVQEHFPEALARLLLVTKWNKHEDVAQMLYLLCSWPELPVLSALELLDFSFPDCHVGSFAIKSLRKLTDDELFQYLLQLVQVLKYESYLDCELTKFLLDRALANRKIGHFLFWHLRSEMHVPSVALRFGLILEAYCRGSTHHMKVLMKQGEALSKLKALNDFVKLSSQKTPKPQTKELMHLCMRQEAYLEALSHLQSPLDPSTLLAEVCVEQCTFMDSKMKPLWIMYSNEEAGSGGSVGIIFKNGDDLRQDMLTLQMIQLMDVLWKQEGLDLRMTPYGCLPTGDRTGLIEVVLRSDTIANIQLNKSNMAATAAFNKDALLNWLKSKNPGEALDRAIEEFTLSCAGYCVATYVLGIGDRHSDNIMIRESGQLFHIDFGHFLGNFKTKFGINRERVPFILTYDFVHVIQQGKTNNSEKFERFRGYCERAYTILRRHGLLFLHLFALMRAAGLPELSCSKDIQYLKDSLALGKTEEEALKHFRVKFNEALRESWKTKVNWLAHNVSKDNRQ

[17] = biological target: T3, Phosphatidylinositol 4,5-bisphosphate 3-kinase catalytic subunit delta isoform (Homo sapiens); conditions: at 1 µM
[18] = biological target: Phosphatidylinositol 4-kinase beta (Homo sapiens) (UniProt Q9UBF8); conditions: at 0.1 µM
Phosphatidylinositol 4-kinase beta (Homo sapiens), sequence (Q9UBF8 2-816 limits assumed): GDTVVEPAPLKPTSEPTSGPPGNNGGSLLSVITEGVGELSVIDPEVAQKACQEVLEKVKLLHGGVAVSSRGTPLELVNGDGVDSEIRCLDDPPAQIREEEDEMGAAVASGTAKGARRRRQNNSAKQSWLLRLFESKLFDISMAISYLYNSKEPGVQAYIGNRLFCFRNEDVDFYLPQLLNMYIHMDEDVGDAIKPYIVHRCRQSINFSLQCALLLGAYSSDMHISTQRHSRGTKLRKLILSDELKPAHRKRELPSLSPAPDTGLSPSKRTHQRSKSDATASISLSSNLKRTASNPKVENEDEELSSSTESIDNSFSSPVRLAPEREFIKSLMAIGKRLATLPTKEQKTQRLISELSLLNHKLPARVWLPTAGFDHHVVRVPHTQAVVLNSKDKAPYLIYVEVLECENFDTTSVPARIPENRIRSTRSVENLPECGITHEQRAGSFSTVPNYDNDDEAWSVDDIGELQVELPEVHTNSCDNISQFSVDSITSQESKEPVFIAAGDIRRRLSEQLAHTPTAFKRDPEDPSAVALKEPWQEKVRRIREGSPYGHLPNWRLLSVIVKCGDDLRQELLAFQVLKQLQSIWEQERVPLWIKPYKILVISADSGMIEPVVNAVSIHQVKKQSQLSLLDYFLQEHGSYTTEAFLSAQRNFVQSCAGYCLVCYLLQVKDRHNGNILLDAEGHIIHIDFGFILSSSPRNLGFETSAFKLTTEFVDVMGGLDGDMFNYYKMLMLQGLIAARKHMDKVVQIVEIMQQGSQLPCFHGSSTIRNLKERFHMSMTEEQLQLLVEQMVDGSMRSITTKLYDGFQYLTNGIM

[19] = biological target: Phosphatidylinositol 4-kinase beta (Homo sapiens) (UniProt Q9UBF8); conditions: at 1 µM
[20] = biological target: Sphingosine kinase 1 (Homo sapiens) (UniProt Q9NYA1); conditions: at 0.1 µM;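 further: mean percent inhibition of SPHK1 activity, measured within the GSK PKIS screening panel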
Sphingosine kinase 1 (Homo sapiens), sequence (Q9NYA1 whole entry): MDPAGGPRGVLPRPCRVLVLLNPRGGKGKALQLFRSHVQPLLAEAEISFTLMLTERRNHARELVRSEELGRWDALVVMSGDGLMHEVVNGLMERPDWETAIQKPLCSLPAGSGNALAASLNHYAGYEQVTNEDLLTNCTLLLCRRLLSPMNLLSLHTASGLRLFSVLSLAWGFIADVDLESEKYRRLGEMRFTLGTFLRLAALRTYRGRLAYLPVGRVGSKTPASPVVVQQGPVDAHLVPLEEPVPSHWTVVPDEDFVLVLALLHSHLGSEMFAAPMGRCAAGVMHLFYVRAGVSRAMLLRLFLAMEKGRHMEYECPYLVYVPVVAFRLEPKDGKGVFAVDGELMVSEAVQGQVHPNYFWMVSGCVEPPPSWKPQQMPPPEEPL

SRSF protein kinase 3 (Homo sapiens), sequence (Q9UPE1 whole entry): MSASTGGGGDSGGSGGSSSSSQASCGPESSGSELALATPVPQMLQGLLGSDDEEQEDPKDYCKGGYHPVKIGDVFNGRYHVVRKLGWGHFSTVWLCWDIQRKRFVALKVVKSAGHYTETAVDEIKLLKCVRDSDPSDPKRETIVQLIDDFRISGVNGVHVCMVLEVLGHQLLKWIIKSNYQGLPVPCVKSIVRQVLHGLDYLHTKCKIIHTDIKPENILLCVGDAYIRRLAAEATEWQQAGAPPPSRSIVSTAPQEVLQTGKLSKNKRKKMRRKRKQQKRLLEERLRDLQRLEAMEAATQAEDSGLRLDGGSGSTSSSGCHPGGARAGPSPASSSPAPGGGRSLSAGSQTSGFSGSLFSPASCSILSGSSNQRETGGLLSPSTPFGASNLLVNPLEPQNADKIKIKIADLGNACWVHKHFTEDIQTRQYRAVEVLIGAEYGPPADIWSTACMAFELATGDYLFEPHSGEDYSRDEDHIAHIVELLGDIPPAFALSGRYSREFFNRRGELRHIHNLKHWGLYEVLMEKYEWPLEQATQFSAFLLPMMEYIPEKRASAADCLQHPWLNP
Mitogen-activated protein kinase 3 (Homo sapiens), sequence (P27361 whole entry): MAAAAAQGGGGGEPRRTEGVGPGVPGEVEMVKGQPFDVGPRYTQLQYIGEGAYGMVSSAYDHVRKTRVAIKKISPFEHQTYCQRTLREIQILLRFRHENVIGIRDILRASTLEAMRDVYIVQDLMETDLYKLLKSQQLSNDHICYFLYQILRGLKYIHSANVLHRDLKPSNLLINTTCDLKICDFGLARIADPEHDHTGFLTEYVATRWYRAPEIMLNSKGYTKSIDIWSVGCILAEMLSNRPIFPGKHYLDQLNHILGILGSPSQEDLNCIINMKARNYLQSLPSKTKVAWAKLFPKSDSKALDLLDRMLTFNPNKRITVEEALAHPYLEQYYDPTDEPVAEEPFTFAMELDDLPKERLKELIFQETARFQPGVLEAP

Row | SMILES | inhibition [1] | inhibition [2] | inhibition [3] | inhibition [4] | inhibition [5] | inhibition [6] | inhibition [7] | inhibition [8] | inhibition [9] | inhibition [10] | inhibition [11] | inhibition [12] | inhibition [13] | inhibition [14] | inhibition [15] | inhibition [16] | inhibition [17] | inhibition [18] | inhibition [19] | inhibition [20]
1 | CCNC(=O)O[C@H]1CN[C@H](C#Cc2cc3ncnc(Nc4ccc(OCc5cccc(F)c5)c(Cl)c4)c3s2)C1 | 1.29% | 1.52% | 0.88% | 1.94% | 5.4% | 4.81% | -1.11% | 1.7% | 2.64% | -0.39% | 0.98% | -1.03% | -0.8% | 3.18% | 29% | 2.96% | 17.2% | -1.09% | 0.43% | 0.82%
2 | CN1CCC(n2cnc(-c3ccc(F)cc3)c2-c2ccnc(N)n2)CC1 | 3.12% | -0.19% | -0.82% | 49.7% | 83% | 5.11% | 30.6% | 0.27% | 4.13% | 0.59% | 2.49% | -1.72% | -1.48% | 1.81% | 5.12% | 4.38% | 27.1% | 1.13% | 3.14% | -2.21%
3 | CCCN1CCC(c2ccc(Nc3nc(Nc4cc(F)ccc4C(N)=O)c4cc[nH]c4n3)c(OC)c2)CC1 | 13.1% | 0.67% | 25.4% | 1.69% | 11.7% | 6.28% | 14.3% | 0.03% | 5.13% | 1.44% | 2.82% | -0.15% | 12.7% | 3.82% | 3.17% | 2.18% | 13.3% | -9.61% | -8.79% | -0.97%
4 | CCOc1ccc2c(-c3ccnc(Nc4cccc(C(F)(F)F)c4)n3)cnn2n1 | 2.69% | -2.63% | 1.62% | 3.75% | 1.48% | 5.24% | 2.69% | 1.99% | 0.75% | 0.81% | 0.81% | -3.06% | -3.22% | 2.25% | 3.21% | -0.36% | 0.32% | -2.42% | -0.91% | 0.68%
5 | CCCN(CCS(C)(=O)=O)Cc1ccc(-c2ccc3ncnc(Nc4ccc(OCc5cccc(F)c5)c(Cl)c4)c3c2)o1 | 2.62% | -1.91% | -0.61% | 10.4% | 4.25% | 0.78% | 0.65% | 4.35% | 2.64% | 0.9% | 1.28% | -1.14% | -0.67% | 0.82% | 4.19% | 0.06% | 6.07% | 1.73% | 0.08% | 7%
6 | Cc1cccc2c1NC(=O)/C2=N\Nc1ccc(S(N)(=O)=O)cc1 | 2.55% | 0.51% | 1.03% | 3.09% | 5.54% | 1.05% | 1.3% | 1.89% | 3.48% | -3.68% | 0.72% | -0.92% | -1.02% | 2.47% | 1.9% | 1.83% | 3.28% | -4.22% | -2.85% | 0.78%
7 | NS(=O)(=O)c1ccc(N/N=C2\C(=O)Nc3ccc4ncccc4c32)cc1 | 30.9% | -0.65% | -0.87% | 0.75% | 12.3% | 7.81% | 26.7% | 0.25% | 10% | 3.34% | 18.9% | -3.05% | -3.18% | 1.35% | 7.38% | 1.9% | 8.23% | 1.16% | 0.49% | -2.17%
8 | N#Cc1c(NC(=O)c2ccc(F)cc2)sc2c1CCCC2 | -0.36% | -1.54% | 0.88% | -0.55% | 3.42% | 1.36% | -0.91% | -0.62% | 0.84% | 0.35% | 0.08% | -1.47% | -1.93% | 1.06% | 0.48% | 1.32% | -1.48% | -4.06% | 1.29% | -0.62%
9 | NS(=O)(=O)c1ccc(Nc2ncc(-c3ccccc3)o2)cc1 | 3.8% | -0.01% | 1.63% | 3.61% | 9.04% | 6.06% | 7.67% | 3.81% | 5.86% | 0.56% | 1.81% | -0.91% | 0.75% | 3.75% | 2.69% | 0.62% | 3.33% | -3.61% | 4.39% | 0.6%
10 | CNC(=O)c1cccc(C#Cc2cncnc2Nc2ccc(OCc3cccc(F)c3)c(Cl)c2)c1 | 0.63% | -4.28% | -0.55% | -0.67% | 3.2% | 1.64% | 1.73% | -0.77% | -0.49% | 0.07% | -0.21% | -1.88% | 0.32% | 0.38% | -2.56% | 0.74% | -1.1% | 1.78% | 1.45% | 0.36%
11 | c1cc(-c2cnn3nc(N4CCOCC4)ccc23)nc(NC2CC2)n1 | 3.9% | 2.15% | 9.24% | 6.66% | 16.6% | 3.09% | 13.1% | 6.27% | 19.7% | 0.63% | 13.6% | -1.17% | 1.29% | 2.09% | 6.22% | 1.85% | 4.21% | 0.77% | 21% | -1.93%
12 | COc1cc(/C=N/Nc2ncnc3[nH]ncc23)ccc1O | 6.69% | 0.77% | 1.87% | 7.26% | 6.91% | 4.13% | 4.56% | 1.51% | 5.72% | 0.15% | 2.2% | -1.89% | 2.08% | 10.2% | 44.2% | 3.6% | 20.3% | 6.86% | 30.9% | -1.46%
13 | c1ccc(-c2nc3n(c2-c2ccc4c(c2)OCO4)CCC3)nc1 | 2.21% | -1.69% | -1.14% | 4.21% | 13.4% | 0.27% | 2.77% | 1.49% | 2.52% | 1.78% | 1.88% | -0.51% | -1.84% | 5.05% | 7.23% | 6.67% | 8.16% | -3.19% | -2.19% | -1.79%
